Unmarked numbers belong to inactive results. The source made the active and inactive calls. Unless noted, calls follow the shape of the dose curve; as a rule, active = well fitted curve in the direction sought with a large enough effect in the repeat runs; inconclusive = weak or mixed curves; inactive = no such curve, though single readings can be large; an effect the other way counts as inactive or inconclusive.

A short description of experiment [1]: qHTS assay to identify small molecule antagonists of the glucocorticoid receptor (GR) signaling pathway - cell viability counter screen (AID 720693; also: nearly all actives have a fitted effect of over 55% in size; also: potency is read from the fitted curve at half-maximal effect). (Quantitative high-throughput screening tests each substance at several concentrations.)
Experiment [2] is described as follows: qHTS assay for identifying genotoxic compounds that show differential cytotoxicity against isogenic chicken DT40 cell lines with known DNA damage response pathways - wild type cell line (AID 743012). Also: nearly all actives have a fitted effect of over 60% in size. Also: potency is read from the fitted curve at half-maximal effect. The procedure, abridged: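 Wild type DT40, 300 cells/well, ~0.5 h settle at 37 C/5% CO2; compounds in DMSO added by pintool; 40 h at 37 C/5% CO2; CellTiter-Glo, 30 min RT; luminescence.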

Experiment [3] can be described thus: qHTS assay for identifying genotoxic compounds that show differential cytotoxicity against isogenic chicken DT40 cell lines with known DNA damage response pathways - Rev3 mutant cell line (AID 743014). Also: nearly all actives have a fitted effect of over 55% in size. Also: potency is read from the fitted curve at half-maximal effect.
Experiment [4] in a line: qHTS assay to identify small molecule antagonists of the androgen receptor (AR) signaling pathway - cell viability counter screen (AID 743033; also: nearly all actives have a fitted effect of over 45% in size; also: potency is read from the fitted curve at half-maximal effect).
Experiment [5] is described as follows: qHTS assay to identify small molecule antagonists of the thyroid receptor (TR) signaling pathway - cell viability counter screen (AID 743064). Also: nearly all actives have a fitted effect of over 50% in size. Also: potency is read from the fitted curve at half-maximal effect. A digest of the protocol:
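Fluorescence from CellTiter-Fluor, added after 23.5 h exposure at 37 °C, reported viability of GH3.TRE-Luc cells co-treated with compound and 1 nM T3. Measured in the same wells as the luciferase TR readout.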

Experiment [6] relates to thyroid hormone receptor (rat, GH3 cells). Nature of the experiment: qHTS assay to identify small molecule agonists of the thyroid receptor (TR) signaling pathway (AID 743066; calls by dose curve; also: % is scaled to controls: 0 for no effect and ±100 for the full control effect).
Experiment [7] concerns the target Estrogen receptor (Homo sapiens) (UniProt P03372). Nature of the experiment: qHTS assay to identify small molecule antagonists of the estrogen receptor alpha (ER-alpha) signaling pathway (AID 743069; active = well fitted curve in the direction sought with a large enough effect in the signal ratio in the repeat runs, not every such curve was filed as active; inconclusive = weak or mixed curves, or effect the other way; inactive = no such curve, though single readings can be large or run the other way; the % refers to the signal ratio; also: potency is read from the fitted curve at half-maximal effect). The procedure, abridged:
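Reporter cells (ER-alpha-bla, HEK293 background) are conditioned overnight in stripped-serum medium (2% charcoal-stripped FBS). Compound and 17beta-estradiol exposure runs 18 hr at 37C, 5% CO2.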

A short description of experiment [8]: qHTS assay to identify small molecule antagonists of the estrogen receptor alpha (ER-alpha) signaling pathway - cell viability counter screen (AID 743074; calls by dose curve;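 also: HEK293 cells carrying ER-alpha-UAS-bla reporter stimulated with 17beta-estradiol; nearly all actives have a fitted effect of over 45% in size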; also: potency is read from the fitted curve at half-maximal effect).
Experiment [9] has as its target Estrogen receptor (Homo sapiens) (UniProt P03372). The experiment in a line: qHTS assay to identify small molecule agonists of the estrogen receptor alpha (ER-alpha) signaling pathway (AID 743075; calls by dose curve;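 also: HEK293 GripTite cells with ER-alpha and UAS-driven beta-lactamase reporter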; also: potency is read from the fitted curve at half-maximal effect; as to activation: % is scaled to controls: 0 for no effect and ±100 for the full control effect). The settings on record: HEK293 ER-alpha-UAS-bla, beta-lactamase FRET ratio, 18 h; activation: at 70.1 µM (top of the series).
Experiment [10] can be described thus: qHTS assay to identify small molecule antagonists of the estrogen receptor alpha (ER-alpha) signaling pathway using the BG1 cell line - cell viability counter screen (AID 743081).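 Also: compound given together with 17beta-estradiol as the ER stimulus; nearly all actives have a fitted effect of over 45% in size.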 Also: potency is read from the fitted curve at half-maximal effect.
The target in a further experiment is Aromatase (Homo sapiens) (UniProt P11511). Nature of the experiment: qHTS assay to identify aromatase inhibitors (AID 743083). Also: nearly all actives have a fitted effect of over 55% in size. Also: potency is read from the fitted curve at half-maximal effect.
Sequence of Aromatase (Homo sapiens) (P11511 whole entry, looked up): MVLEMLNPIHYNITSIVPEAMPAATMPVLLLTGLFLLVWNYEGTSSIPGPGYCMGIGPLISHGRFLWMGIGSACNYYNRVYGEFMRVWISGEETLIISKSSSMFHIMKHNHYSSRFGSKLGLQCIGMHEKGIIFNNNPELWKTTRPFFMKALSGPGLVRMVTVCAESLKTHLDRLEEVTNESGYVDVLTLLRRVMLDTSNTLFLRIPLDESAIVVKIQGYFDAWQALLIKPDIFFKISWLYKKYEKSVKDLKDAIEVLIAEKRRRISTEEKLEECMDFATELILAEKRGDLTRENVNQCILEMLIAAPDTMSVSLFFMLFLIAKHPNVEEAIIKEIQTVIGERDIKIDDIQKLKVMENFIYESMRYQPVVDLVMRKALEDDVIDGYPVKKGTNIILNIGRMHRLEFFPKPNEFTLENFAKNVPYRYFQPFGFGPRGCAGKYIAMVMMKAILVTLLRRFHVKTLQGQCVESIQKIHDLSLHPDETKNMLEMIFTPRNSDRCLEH
Experiment [11] in a line: qHTS assay to identify small molecule antagonists of the androgen receptor (AR) signaling pathway using the MDA cell line - cell viability counter screen (AID 743041; also: nearly all actives have a fitted effect of over 45% in size; also: potency is read from the fitted curve at half-maximal effect). A digest of the protocol: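 Same-well cytotoxicity was assessed by CellTiter-Fluor in MDA-kb2 AR-luc cells after 16 h of compound treatment under R1881 agonism.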
A short description of experiment [12]: qHTS assay to identify small molecule antagonists of the thyroid receptor (TR) signaling pathway (AID 743065). Also: nearly all actives have a fitted effect of over 55% in size. Also: potency is read from the fitted curve at half-maximal effect. A digest of the protocol:
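GH3.TRE-Luc rat pituitary cells (two TREs driving luciferase) were dosed with compound, then stimulated with 1 nM T3 (final) for 23.5 h at 37 C. ONE-Glo luminescence was the read-out, with CellTiter-Fluor fluorescence as the cytotoxicity counter-screen.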

Experiment [13] concerns the target Androgen receptor (Homo sapiens) (UniProt P10275). The experiment in a line: qHTS assay to identify small molecule agonists of the androgen receptor (AR) signaling pathway using the MDA cell line (AID 743040; also: % is scaled to controls: 0 for no effect and ±100 for the full control effect; nearly all actives have a fitted effect of over 20% in size). The procedure, abridged: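 Human breast carcinoma MDA-kb2 reporter cells (MMTV-luc, AR/GR elements) were treated for 16 h at 37C in 0% CO2 following a 5 h settling period. Signal was quantified by ONE-Glo luminescence.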

Experiment [14] has the same target. The experiment in a line: qHTS assay to identify small molecule antagonists of the androgen receptor (AR) signaling pathway using the MDA cell line (AID 743042; also: nearly all actives have a fitted effect of over 55% in size; also: potency is read from the fitted curve at half-maximal effect). A digest of the protocol: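 MDA-kb2 breast carcinoma cells carrying MMTV-luciferase (AR/GR responsive) were co-treated with compounds and the agonist R1881 for 16 h at 37C. Inhibition read as ONE-Glo luminescence; CellTiter-Fluor fluorescence measured in parallel for cytotoxicity.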

The target is the same in experiment [15]. Nature of the experiment: qHTS assay to identify small molecule antagonists of the androgen receptor (AR) signaling pathway (AID 743035; active = well fitted inhibition curve with a large enough effect in the signal ratio in the repeat runs, not every such curve was filed as active; inconclusive = weak or mixed curves, or effect the other way; inactive = no such curve, though single readings can be large or run the other way; the % refers to the signal ratio; also: potency is read from the fitted curve at half-maximal effect). A digest of the protocol: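 Fluorescence from a beta-lactamase FRET substrate (LiveBLAzer B/G, 2 h, room temperature) measured inhibition of R1881-stimulated signaling in GeneBLAzer AR-UAS-bla HEK293 cells exposed to compound for 16 h at 37C.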

The target of experiment [16] is Estrogen receptor (Homo sapiens) (UniProt P03372). The experiment in a line: qHTS assay to identify small molecule agonists of the estrogen receptor alpha (ER-alpha) signaling pathway using the BG1 cell line (AID 743079). Also: % is scaled to controls: 0 for no effect and ±100 for the full control effect; nearly all actives have a fitted effect of over 20% in size. Particulars: BG1Luc4E2 cells, ERE-luciferase agonist, 22 h; at 95 µM (top of the series).
Sequence of Estrogen receptor (Homo sapiens) (P03372 whole entry, looked up): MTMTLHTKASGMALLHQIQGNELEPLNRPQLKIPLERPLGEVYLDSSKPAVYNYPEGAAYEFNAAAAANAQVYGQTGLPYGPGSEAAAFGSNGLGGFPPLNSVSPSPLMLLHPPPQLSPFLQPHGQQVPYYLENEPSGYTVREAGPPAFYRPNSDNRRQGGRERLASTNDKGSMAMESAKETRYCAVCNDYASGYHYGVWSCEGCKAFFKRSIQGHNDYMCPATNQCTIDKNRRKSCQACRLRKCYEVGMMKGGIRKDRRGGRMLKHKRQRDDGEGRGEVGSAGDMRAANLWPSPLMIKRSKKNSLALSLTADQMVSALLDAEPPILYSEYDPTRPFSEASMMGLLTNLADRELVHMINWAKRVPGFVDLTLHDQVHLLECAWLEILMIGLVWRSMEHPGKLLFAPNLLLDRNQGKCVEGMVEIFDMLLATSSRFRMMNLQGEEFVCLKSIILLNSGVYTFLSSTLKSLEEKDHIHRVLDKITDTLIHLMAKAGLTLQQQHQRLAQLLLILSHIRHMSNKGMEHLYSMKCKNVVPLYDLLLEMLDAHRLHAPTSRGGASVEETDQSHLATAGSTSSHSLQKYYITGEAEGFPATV
Experiment [17] is described as follows: qHTS assay to identify small molecule antagonists of the estrogen receptor alpha (ER-alpha) signaling pathway using the BG1 cell line (AID 743080; calls by dose curve;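 also: BG1 cells stimulated with 17beta-estradiol alongside compound; % is scaled to controls: 0 for no effect and ±100 for the full control effect; nearly all actives have a fitted effect of over 25% in size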). The procedure, abridged:
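Seeding, 24 h rest, compound transfer from DMSO, 17beta-estradiol addition, 21.5 h incubation, CellTiter-Fluor (30 min, 37 C), then ONE-Glo (30 min, room temperature): this sequence was run on BG1-Luc-4E2 reporter cells.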

Sequence of Androgen receptor (Homo sapiens) (P10275 whole entry, looked up): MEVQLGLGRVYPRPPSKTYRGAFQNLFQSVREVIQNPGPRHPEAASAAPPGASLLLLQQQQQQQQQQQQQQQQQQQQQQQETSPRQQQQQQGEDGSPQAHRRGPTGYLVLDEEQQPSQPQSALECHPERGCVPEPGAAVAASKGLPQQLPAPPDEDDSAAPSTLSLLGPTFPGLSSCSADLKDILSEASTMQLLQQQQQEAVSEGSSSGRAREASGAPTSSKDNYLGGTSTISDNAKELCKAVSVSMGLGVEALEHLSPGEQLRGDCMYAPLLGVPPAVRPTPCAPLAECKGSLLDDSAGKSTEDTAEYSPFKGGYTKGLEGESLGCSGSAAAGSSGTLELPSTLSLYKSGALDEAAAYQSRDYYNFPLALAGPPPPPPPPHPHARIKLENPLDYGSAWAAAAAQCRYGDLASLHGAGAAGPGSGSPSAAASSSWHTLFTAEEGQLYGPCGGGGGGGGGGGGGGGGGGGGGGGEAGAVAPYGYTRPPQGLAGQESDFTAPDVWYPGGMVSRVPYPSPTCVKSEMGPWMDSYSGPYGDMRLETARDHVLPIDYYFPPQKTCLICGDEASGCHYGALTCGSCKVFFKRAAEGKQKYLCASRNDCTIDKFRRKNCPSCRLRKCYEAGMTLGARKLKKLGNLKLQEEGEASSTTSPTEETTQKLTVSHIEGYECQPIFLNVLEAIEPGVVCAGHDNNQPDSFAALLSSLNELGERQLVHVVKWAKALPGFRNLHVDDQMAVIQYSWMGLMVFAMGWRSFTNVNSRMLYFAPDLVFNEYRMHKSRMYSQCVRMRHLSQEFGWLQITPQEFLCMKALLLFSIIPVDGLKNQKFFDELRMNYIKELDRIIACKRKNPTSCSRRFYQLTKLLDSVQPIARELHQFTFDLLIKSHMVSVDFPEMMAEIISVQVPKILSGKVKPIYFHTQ

As for `O=C(NO)C1(NS(=O)(=O)c2ccc(Oc3ccc(F)cc3)cc2)CCOCC1`, the Potency result in [1], in [4], in [5], in experiment [6], in experiment [7] and in [8] was “inactive” throughout. The Potency entry (in experiment [9]; in experiment [10]; with Aromatase (Homo sapiens)) was “inactive” throughout. Besides, the Potency in experiment [2] was 54.5 µM (active); in experiment [3], 30.6 µM (active).

Regarding `CCOC(=O)O[C@]1(C(=O)OCCl)CC[C@H]2[C@@H]3CCC4=CC(=O)C=C[C@]4(C)[C@H]3[C@@H](O)C[C@@]21C`, the Potency result in experiment [1], in experiment [2], in [3], in experiment [4], in experiment [11] and in [5] was “inactive” in each case. The Potency result (in experiment [12]; in [6]; in [8]; in [10]; with Aromatase (Homo sapiens)) was “inactive” each time.

Take `Cc1onc(-c2c(Cl)cccc2Cl)c1C(=O)N[C@@H]1C(=O)N2[C@@H]1SC(C)(C)[C@@H]2C(=O)O`: the Potency result in experiment [1], in experiment [2], in [3], in experiment [4], in experiment [13] and in experiment [11] was “inactive” each time. Besides, the Potency entry (in experiment [14]; in experiment [5]; in experiment [6]; in experiment [8]; in experiment [10]; in the experiment with Aromatase (Homo sapiens)) was “inactive” throughout.

Take `Cc1cc2c(cc1C(F)(F)F)N(C(=O)Nc1ccc(Oc3cccnc3C)nc1)CC2`: the Potency result in [1], in [4], in experiment [5], in experiment [6], in [7] and in experiment [8] was “inactive” throughout. Moreover, the Potency entry in experiment [9] and in experiment [10] was “inactive” each time. Further, the Potency is 1.24 µM (active) in experiment [2] and 0.781 µM (active) in experiment [3].

Take `CCC(C)Nc1ccc(NC(C)CC)cc1` (stereo not given): the Potency in experiment [1] is 44.5 µM (active); in [2] it was 12.4 µM (active); in experiment [3], 5.55 µM (active); in [4], 12.5 µM (active); in experiment [15] it was 8.88 µM (active); in experiment [11] it was 19.7 µM (active). For the same molecule, the Potency in experiment [14] was 8.8 µM (active); in experiment [5], 14 µM (active); in experiment [12] it was 14 µM (active); in experiment [7], 22.3 µM [inconclusive] (active); in experiment [8], 25 µM (active); in [10] it was 24.8 µM (active). The Potency in the experiment with Aromatase (Homo sapiens) is 3.93 µM (active). The Potency entry in [13] and in experiment [6] was “inactive” in each case.

`NNc1nc(-c2ccccc2)cs1`: the Potency result in [1], in experiment [2], in experiment [3], in [4], in experiment [11] and in experiment [6] was “inactive” throughout. Further, the Potency entry (in experiment [8]; in experiment [9]; in experiment [17]; in the experiment with Aromatase (Homo sapiens)) was “inactive” throughout. Moreover, the Potency in [5] was 31.5 µM (active). Besides, the activation in experiment [16] is 7.73%.

Turning to `O=C(NOCC1CC1)c1ccc(F)c(F)c1Nc1ccc(I)cc1Cl`, the Potency was 23.9 µM (active) in experiment [1]; 29.8 µM (active) in experiment [2]; 29.8 µM (active) in [3]; 15 µM (active) in experiment [5]; 13.3 µM (active) in experiment [12]; 3.79 µM [inconclusive] (active) in [7]. The Potency entry (in experiment [13]; in [11]; in [9]; in [10]; with Aromatase (Homo sapiens)) was “inactive” throughout.

As to `C=CC(=O)OCC(CO)(COCC(COC(=O)C=C)(COC(=O)C=C)COC(=O)C=C)COC(=O)C=C`, the Potency in [1] is 4.31 µM (active); in experiment [2], 0.34 µM (active); in experiment [3], 0.428 µM (active); in experiment [4], 3.84 µM (active); in experiment [15] it was 1.93 µM (active); in [11], 1.2 µM (active). For the same molecule, the Potency was 1.07 µM (active) in experiment [14]; 1.52 µM (active) in experiment [5]; 21.6 µM (active) in experiment [8]; 10.8 µM [inconclusive] (active) in experiment [9]; 13.5 µM (active) in experiment [10]; 2.4 µM (active) in the experiment with Aromatase (Homo sapiens). Also, the Potency result in experiment [13] is “inactive”.

These data come from PubChem BioAssay (Tox21).
